The source of these data is PubChem BioAssay (EPA / NIEHS).

Molecules are shown by their SMILES. Records with an inconclusive call do not appear. The source made the active and inactive calls. How the source made its calls, unless noted: active means hit-call score of the fitted dose curve at least 0.9, where 1 is the maximum; inconclusive means response in the unintended direction; inactive means score below 0.9.

Usually AC50 stands for the concentration giving half of the maximal activity seen.

Experiment [1] in a line: CCTE_Shafer_MEA_dev_LDH: CCTE's Lactate Dehydrogenase Assay for Cytotoxicity in the Neural Network Formation Assay, Shafer Lab (AID 2284068).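 Further: exposure for twelve days from plating with re-dosing on DIV 5 and 9.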 The method, boiled down: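 Cytotoxicity companion to network-formation recordings: rat cortical neurons received compound over 12 days of development, re-dosed at DIV 5 and 9 feeds. Viability was inferred from LDH enzyme activity relative to DMSO.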

Experiment [2] in a line: CCTE_Shafer_MEA_dev_AB: CCTE's Alamar Blue Assay for Cytotoxicity in the Neural Network Formation Assay, Shafer Lab (AID 2284083).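 Further: twelve days of exposure from plating with re-dosing on DIV 5 and 9.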 The method, boiled down:
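Fluorescent resazurin reduction serves as the viability read-out, with DMSO as negative control and baseline. Cells were primary rat cortical neurons grown on MEA plates and dosed from day 0 to day 12, treatment renewed on DIV 5 and 9.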
For orientation: The colour change of resazurin is a common sign of viable cells or microbes.

Experiment [3] in a line: CCTE_Shafer_MEA_dev_mutual_information_norm: CCTE's Neural Network Formation Assay for Mutual Information Normalization, Shafer Lab (AID 2284091; active means hit-call score of the fitted dose curve at least 0.9, where 1 is the maximum; inactive means score below 0.9;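 on AC50: mutual information between electrodes summarised as area under curve across four recording days; potency is for a decrease in mutual information relative to DMSO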). In outline:
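Shared information across electrodes, tracked on days 5, 7, 9 and 12 of network development and collapsed as trapezoidal area under the curve. Rat cortical cultures were treated continuously from plating, with treatment renewed at feeds on DIV 5 and 9; DMSO baseline, negative-direction fit.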

Experiment [4] is described as follows: CCTE_Shafer_MEA_dev_correlation_coefficient_mean: CCTE's Neural Network Formation Assay for Mean Correlation Coefficient, Shafer Lab (AID 2284093; active means hit-call score of the fitted dose curve at least 0.9, where 1 is the maximum; inactive means score below 0.9;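 on AC50: well mean pairwise spike train correlation integrated as AUC over recording days 5 to 12; potency fitted for loss of correlation relative to DMSO vehicle wells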). In outline:
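Read-out: well-mean correlation coefficient of spike trains between electrode pairs, collapsed over four recording days as trapezoidal area-under-the-curve. Developing rat cortical neuron networks grown on MEAs received test chemical continuously from plating.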

The nature of experiment [5]: UKN2_HCS_IMR90_neural_migration: University of Konstanz (UKN) Leist Lab Neural Crest Cell Migration Assay in human induced IMR90 Pluripotent Stem Cells (UKN2) (AID 2284204; active means hit-call score of the fitted dose curve at least 0.9, where 1 is the maximum; inactive means score below 0.9). The following applies: actives raise or lower the signal. The method, boiled down:
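High-content imaging of calcein-AM and Hoechst stained cells quantifies migration into a stopper-defined gap after 24 h compound exposure. Neural crest cells from IMR90 iPSC migrated 24 h in EGF/FGF N2-S medium before dosing; DMSO baseline.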

Experiment [6] in a line: CCTE_Shafer_MEA_acute_LDH: CCTE's Lactate Dehydrogenase Assay for Cytotoxicity in the Neural Acute Assay, Shafer Lab (AID 2284086).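 Further: active means LDH release rises above DMSO vehicle level.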 The method, boiled down:
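Medium collected from MEA wells of primary rat cortical cultures (DIV 13 or 15) immediately after 40 min chemical exposure is assayed spectrophotometrically for lactate dehydrogenase activity. Endpoint fitted in positive direction versus DMSO.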

For another experiment, the system named is DIO3 (gene 1735). As to the kind of experiment: CCTE_GLTED_hDIO3: CCTE's human Deiodinase 3 (DIO3) Inhibition Assay, Great Lakes Toxicology and Ecology Division (GLTED) Lab (AID 2284055).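 Further: potency is for inhibition seen as loss of released iodide signal.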 The method, boiled down: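 Human type 3 deiodinase, expressed via adenovirus system, was exposed to test chemicals for 3 hours in a cell-free format. Released iodide was then determined spectrophotometrically by Sandell-Kolthoff; plates ran in triplicate.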

The nature of experiment [7]: UKN5_HCS_SBAD2_cell_viability: Viability Assessment in the University of Konstanz (UKN) Leist Lab Neurite Outgrowth Assay in human iPSC-derived immature Dorsal Root Ganglia Neurons (UKN5) (AID 2284056; active means hit-call score of the fitted dose curve at least 0.9, where 1 is the maximum; inactive means score below 0.9). Here is the method:
UKN5_HCS_SBAD2 is a cell-based, multiplexed-readout assay screening for neurite outgrowth and cell viability that uses SBAD2 (peripheral neurons differentiated from iPSC), a human peripheral nervous system cell line, with measurements taken at […] after chemical dosing in a microplate: 96-well plate. UKN5, also referred to as PeriTox, is an assay that uses human iPSC line SBAD2 as a model of peripheral neurons. Following 24 hr chemical exposures in multi-well plates, neurite area is evaluated as a marker of neurite outgrowth using high-content imaging of cells stained with calcein-AM. Cell viability is assessed using stain Hoechst H-33342.UKN5_HCS_SBAD2_cell_viability is an assay component measured from the UKN5_HCS_SBAD2 assay. It is designed to make measurements of enzyme activity, a form of viability reporter, as detected with Fluorescence intensity signals by HCS Fluorescent Imaging.The assay endpoint UKN5_HCS_SBAD2_cell_viability was analyzed with bidirectional fitting relative to DMSO as the negative control and baseline of activity. Using a type of viability reporter, gain or loss-of-signal activity can be used to understand viability effects. To generalize the intended target to other relatable targets, this assay endpoint is annotated to the cell cycle intended target family, where the subfamily is viability. […]

Experiment [8] is described as follows: UKN5_HCS_SBAD2_neurite_outgrowth: University of Konstanz (UKN) Leist Lab Neurite Outgrowth Assay in human iPSC-derived immature Dorsal Root Ganglia Neurons (UKN5) (AID 2284070; active means hit-call score of the fitted dose curve at least 0.9, where 1 is the maximum; inactive means score below 0.9). The following applies: actives raise or lower the signal. In outline:
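Thaw, seed on Matrigel (100.000 cells/cm2), dose 1 h later; at 23 h live-stain with H-33342 and calcein-AM for 60 min; image at 24 h. Neurite area fitted bidirectionally vs DMSO.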

The nature of experiment [9]: CCTE_Shafer_MEA_acute_AB: CCTE's Alamar Blue Assay for Cytotoxicity in the Neural Acute Assay, Shafer Lab (AID 2284069).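 Further: active compounds lower the viability signal compared with DMSO wells.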 In outline: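 Metabolic activity in chemically exposed rat cortical neurons (MEA cultures, day 13/15 post-plating) measured via CellTiter Blue resazurin reduction, 544/590 nm fluorescence; fitted relative to DMSO, with signal loss indicating reduced viability.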

Turning to `OC(Cc1ccccc1Cl)(Cn1[nH]cnc1=S)C1(Cl)CC1` (centres undefined), the AC50 in [1] is 73.5 µM (active); in experiment [2] it was 71.3 µM (active); in experiment [3], 6.39 µM (active); in experiment [4], 21.5 µM (active); in experiment [5] it was 35.4 µM (active).
As for `CS(=O)(=O)c1ccc(C(=O)C2C(=O)CCCC2=O)c(Cl)c1COCC(F)(F)F`, the molecule was called inactive in [2], in experiment [6], in [3] and in [4].
Take `O=S1(=O)OC(c2cc(Br)c(O)c(Br)c2)(c2cc(Br)c(O)c(Br)c2)c2ccccc21`: the AC50 in the experiment on DIO3 (gene 1735) is 13 µM (active).
Consider `Clc1cccc(Cl)c1Cl`, for which the call in [6] was inactive.
As to `CNC(=O)CSP(=O)(OC)OC`, the half-maximal activity concentration (AC50) in [7] was 20.9 µM (active). For the same molecule, the outcome in experiment [1], in experiment [8], in experiment [3], in experiment [4] and in experiment [5] was inactive.
As for `FC(F)OCC(F)(F)C(F)(F)F`, the molecule was classed as inactive in experiment [3] and in [4].
Consider `CCCCCCCCCCCCc1cccc(S(=O)(=O)O)c1`, for which, in the experiment with DIO3 (gene 1735), the AC50 was 38.1 µM (active). The outcome in [9] and in [6] was inactive.
As for `CCOCn1c(-c2ccc(Cl)cc2)c(C#N)c(Br)c1C(F)(F)F`, the AC50 in experiment [1] is 12.1 µM (active); in experiment [2], 20.4 µM (active); in experiment [3], 1.72 µM (active); in experiment [4], 5.53 µM (active); in experiment [5], 9.47 µM (active).
As to `Oc1cc(Cl)c(Cl)cc1Cl`, the call in experiment [9] and in experiment [6] was inactive.
In the case of `C=CC(F)(C(F)(F)F)C(F)(F)C(F)(F)F` (centres undefined), the molecule was classed as inactive in [1], in experiment [3] and in [4].
With `Oc1ccc(Cc2ccc(O)cc2)cc1`, the result in experiment [9] was inactive.
With `CC(C)[C@@H](Nc1ccc(C(F)(F)F)cc1Cl)C(=O)OC(C#N)c1cccc(Oc2ccccc2)c1` (some centres undefined), the AC50 was 23.5 µM (active) in [1], 14.5 µM (active) in [2], 9.36 µM (active) in experiment [3] and 14.5 µM (active) in experiment [4]. The call in [9] and in experiment [6] was inactive.
For `C=CCOC(F)(C(F)(F)F)C(F)(F)F`, the molecule was classed as inactive in experiment [3] and in experiment [4].
`Cc1cc(C(F)(C(F)(F)F)C(F)(F)F)ccc1NC(=O)c1cccc(I)c1C(=O)NC(C)(C)CS(C)(=O)=O`: the concentration at half-maximal activity (AC50) was 11.3 µM (active) in experiment [1], 4.32 µM (active) in experiment [2] and 19.2 µM (active) in experiment [4]. Besides, the outcome in experiment [6] and in experiment [3] was inactive.
On to `N#Cc1cccnc1`, for which the call in experiment [6] was inactive.
Take `O=C1c2ccccc2C(=O)C1C(=O)C(c1ccccc1)c1ccc(Cl)cc1` (centres undefined): the AC50 in the experiment with DIO3 (gene 1735) was 68.5 µM (active).
Turning to `CC(=Cc1ccccc1)[N+](=O)[O-]`, the half-maximal activity concentration (AC50) in the experiment with DIO3 (gene 1735) was 64.6 µM (active).
As to `OCCCCO`, the call in [9] and in experiment [6] was inactive.
As for `O=[N+]([O-])c1ccc(Cl)c([N+](=O)[O-])c1`, the AC50 in the experiment with DIO3 (gene 1735) was 7.41 µM (active).
For `CC(=O)C(F)(F)C(F)(F)F`, the result in [3] and in experiment [4] was inactive.
Turning to `CC1(C)[C@H](C(=O)O[C@H](C#N)c2cccc(Oc3ccccc3)c2)[C@@H]1/C=C(\Cl)C(F)(F)F`, the AC50 in experiment [1] is 22.7 µM (active); in experiment [2], 12.9 µM (active); in [3], 1.4 µM (active); in experiment [4] it was 5.11 µM (active).
Turning to `CCCCOC(=O)COC(=O)c1ccccc1C(=O)OCCCC`, the molecule was classed as inactive in [9] and in experiment [6].
Turning to `CN(C)C(=S)S`, the outcome in experiment [9] was inactive.
Regarding `O=C(Cc1ccccc1)OCCc1ccccc1`, the call in experiment [6] was inactive.
Consider `O=S(=O)(F)C(F)(F)C(F)(F)C(F)(F)C(F)(F)F`, for which the call in [2], in experiment [3] and in experiment [4] was inactive.
With `O=S1OC[C@@H]2[C@H](CO1)[C@]1(Cl)C(Cl)=C(Cl)[C@@]2(Cl)C1(Cl)Cl` (some centres undefined), the molecule was called inactive in experiment [7] and in [8]. Moreover, the concentration at half-maximal activity (AC50) in [5] was 14.6 µM (active).
For `NC(=O)c1ccc(N)nc1`, the AC50 is 6.05 µM (active) in experiment [1], 8.53 µM (active) in experiment [2], 7.61 µM (active) in experiment [3] and 4.57 µM (active) in experiment [4].
On to `N#CCC#N`, for which the AC50 with DIO3 (gene 1735) was 58 µM (active).
Take `CC(C)(C)c1ccccc1O`: the call in [9] and in experiment [6] was inactive.
As for `CC(F)(F)CC(F)(F)F`, the call in [2], in [3] and in experiment [4] was inactive.
For the molecule `Cc1ccccc1OP(=O)(Oc1ccccc1C)Oc1ccccc1C`, the AC50 in [1] was 20.2 µM (active); in [2], 21.1 µM (active); in experiment [3], 11.5 µM (active); in experiment [4] it was 15 µM (active); in experiment [5], 4.73 µM (active). Further, the result in experiment [6] was inactive.
